Reference: ChEMBL document CHEMBL1157539, “Thousands of chemical starting points for antimalarial lead identification” (Nature, 2010)

Assays:
Format in all cases: functional
Plasmodium falciparum [1] = assay: GSK_TCMDC: Inhibition of Plasmodium falciparum 3D7 in whole red blood cells, using parasite LDH activity as an index of growth. Test compounds present at 2uM
Plasmodium falciparum [2] = assay: GSK_TCMDC: Inhibition of Plasmodium falciparum Dd2 in whole red blood cells, using parasite LDH activity as an index of growth. Test compounds present at 2uM
HepG2 = assay: GSK_TCMDC: Percent inhibition of human HepG2 cell line. Test compounds present at 10uM.

Compound | Inhibition (Plasmodium falciparum [1]) | Inhibition (Plasmodium falciparum [2]) | Inhibition (HepG2)
O=C(C=CC(=O)N1CCCCC1)NCc1ccccc1 | 100% | 0% | 6%
CC(=O)N(C)c1cccc(C(=O)Nc2cccc(-c3cccc(-c4nc5cc(C(F)(F)F)ccc5[nH]4)c3)c2)c1 | 97% | 41% | 49%
Cc1cc(N(C)CCCN(C)C)nc(Nc2ccc(Cl)cc2)n1 | 100% | 79% | 7%
CN(C)CCN(C)Cc1ccc(-c2ccc3c(Nc4ccc(Oc5ccccc5)cc4)ccnc3c2)o1 | 100% | 100% | 5%
COc1ccc(Cl)cc1N1CCN(CCCNC(=O)c2ccc(-c3nc4cc(Cl)c(F)cc4[nH]3)s2)CC1 | 100% | 98% | 12%
Cc1ccc(-c2nnc(-c3ccc(C(=O)NC4CCN(Cc5ccc(C#N)cc5)CC4)cc3)o2)cc1Br | 91% | 7% | 41%
COc1ccc2nc(Nc3nc(-c4ccccn4)cs3)sc2c1 | 93% | 94% | 40%
Cc1ccc(-c2nnc(Nc3ccc(C(=O)N4CCCCC4)cc3)c3ccccc23)cc1S(=O)(=O)NCC1CCCO1 (configuration not stated) | 99% | 99% | 0%
O=C(NC(Cc1ccccc1)C(=O)O)c1cc(=O)c2ccccc2o1 (configuration not stated) | 99% | 10% | 53%
CC(C)(C)c1nn(-c2ccccc2)c2[nH]c(=O)c(CNCc3ccc4c(c3)OCO4)cc12 | 92% | 32% | 1%
COc1ccc(Oc2ccc(Nc3ccnc4ccc(C(F)(F)F)cc34)cc2)cc1OC.Cl | 90% | 17% | 0%
CN1CCCc2ccc(NC(=O)c3ccc(-c4cc(C(F)(F)F)nn4C)s3)cc2C1.O=C(O)C(F)(F)F | 88% | 34% | 16%
COc1cccc(C=Cc2nc(=O)c3ccccc3o2)c1OC | 97% | 97% | 0%
C(=N\Nc1nccc2sc(-c3ccccc3)cc12)/c1cccnc1 | 97% | 10% | 0%
O=C(NC1CCN(Cc2ccccc2)CC1)c1cc(-c2ccncc2)nc2ccc(Cl)cc12 | 97% | 27% | 17%
O=C(Nc1ccccc1-c1nc2ccccc2s1)C(Cl)(Cl)Cl | 97% | 99% | 12%
O=C(/C=C/c1ccc(Cl)c(Cl)c1)NCCCN1CCC(c2c[nH]c3ccccc23)CC1 | 90% | 5% | 48%
COc1ccc2nccc([C@@H](O)CN3CCC(NCc4ccc5c(c4)NC(=O)CS5)CC3)c2c1.O=C(O)C(=O)O | 100% | 36% | 0%
CN(C)CCOc1ccnc2ccc(NC(=O)Cc3ccc(-c4ccncc4)c4ccccc34)cc12 | 100% | 100% | 10%
COc1ccc(CNc2nc(NCc3ccc(C(F)(F)F)cc3)c3cc(OC)c(OC)cc3n2)cc1OC | 100% | 100% | 80%

Compound | Inhibition (Plasmodium falciparum [1]) | Inhibition (Plasmodium falciparum [2]) | Inhibition (HepG2)
Cc1ccc(-c2nc3cc(C(=O)NC4CCC(N5CCCc6ccc(C#N)cc6C5)CC4)ccc3[nH]2)cc1 (configuration not stated) | 100% | 49% | 23%
Cc1cc(Nc2cccc(C(F)(F)F)c2)nc2ccc(NC(=O)c3ccc(=O)[nH]c3)cc12 | 100% | 60% | 21%
CN1CCN(c2cc(-c3cccnc3)nc(-c3ccncc3)n2)CC1 | 100% | 89% | 11%
Cc1sc2nc(CSc3ccccc3)nc(N3CCN(CC(=O)NC4CC4)CC3)c2c1C | 96% | 95% | 2%
COc1ccc(-c2ccc(NC(=O)c3cccc(Cl)c3)cc2)cc1CN1CCCN(C)CC1.O=C(O)C(F)(F)F | 95% | 50% | 48%
CCCc1ccc(S(=O)(=O)NC2CCN(c3ccnc(Nc4ccc(OC)cc4)n3)C2)cc1 (configuration not stated) | 89% | 45% | 42%
CN1CC[C@@H](Oc2cc(NC(=O)Nc3ccc(Cl)c(C(F)(F)F)c3)ccc2Cl)C1 | 100% | 68% | 17%
CC(=O)N/N=C/[C@H](CCc1ccccc1)NC(=O)[C@H](CC(C)C)NC(=O)c1ccc(F)cc1 | 95% | 86% | 2%
COc1ccc2nc(C)cc(NC3Cc4ccccc4C3)c2c1.Cl | 98% | 13% | 20%
CCCCNc1nccc2ccc(-c3ccncc3)cc12 | 93% | 1% | 6%
Fc1ccc(CNc2nc(-c3ccc(F)c(C(F)(F)F)c3)n(-c3cccc(C(F)(F)F)c3)n2)cc1 | 95% | 80% | 0%
CC[C@H](C)CNC(=O)c1ccnc(-c2cccc(CN(C)C3CCN(C)CC3)c2)c1.O=C(O)C(F)(F)F | 100% | 33% | 0%
CS(=O)(=O)c1cccc(-c2cnc(N)c3cc(-c4ccc(F)cc4)ccc23)c1 | 91% | 33% | 28%
CC(C)(C)N1CCC(N(Cc2ccc(-c3ccc(C(F)(F)F)cc3)cc2)C(=O)Cn2c(CCc3cccc(F)c3F)cc(=O)c3cccnc32)CC1.O=C(O)C(O)C(O)C(=O)O | 100% | 63% | 100%
Cc1nc2ccc3ccc(CNc4ccc(C(=O)N[C@@H](CCC(=O)O)C(=O)N[C@@H](Cc5cccs5)C(=O)O)c(F)c4)cc3c2c(=O)[nH]1 | 97% | 96% | 43%
Clc1ccc(/N=C(/NCCCCCCCN/C(=N\c2ccc(Cl)cc2)Nc2ccc(Cl)cc2)Nc2ccc(Cl)cc2)cc1 | 100% | 99% | 100%
O=C(NCCc1ccccc1)N(Cc1cccc(-c2ccc(CNCc3ccc4c(c3)OCO4)cc2)c1)C1CCN(Cc2ccccc2)CC1.O=C(O)C(F)(F)F | 94% | 70% | 11%
COc1ccc2nccc([C@@H](O)CN3CCC(NCc4cc5cccc(OC)c5o4)CC3)c2c1.O=C(O)C(=O)O | 99% | 81% | 10%
CC(C)CCN1CCC(Oc2ccc(NC(=O)c3cccs3)cc2Cl)C1.O=C(O)C(F)(F)F (configuration not stated) | 94% | 93% | 17%
CCCOc1c(CCNCCCCNCCc2ccc3ccccc3c2OCCC)ccc2ccccc12.CS(=O)(=O)O | 100% | 78% | 100%

Compound | Inhibition (Plasmodium falciparum [1]) | Inhibition (Plasmodium falciparum [2]) | Inhibition (HepG2)
CN1CCN(CCCN(Cc2csc(-c3ccc(CNCc4ccccc4)cc3)n2)S(=O)(=O)c2ccccc2)CC1.O=C(O)C(F)(F)F | 99% | 78% | 17%
CN(C)CCNC(=O)c1ccc2c(c1)ncn2-c1cc(OCc2ccccc2C(F)(F)F)c(C(N)=O)s1.CN(C)CCNC(=O)c1ccc2ncn(-c3cc(OCc4ccccc4C(F)(F)F)c(C(N)=O)s3)c2c1 | 90% | 8% | 0%
COc1ccc(-c2ccc(NC(=O)c3ccc(Cl)cc3)cc2)cc1CN1CCNCC1.O=C(O)C(F)(F)F | 99% | 24% | 14%
CN(C(=O)c1snnc1-c1ccccc1)C1CCN(CCCCCNC(=O)/C=C/c2ccc(Cl)c(Cl)c2)CC1 | 96% | 58% | 44%
CCn1ccc2c3c(N)nc(N)nc3ccc21 | 99% | 2% | 61%
CC(C)(CNC(=O)/C=C/c1ccc(C(F)(F)F)cc1)CNc1cc(=O)c2ccccc2[nH]1 | 95% | 27% | 0%
CCCNCc1ccc(-c2ccc(CN(CC3CCCO3)C(=O)COc3ccccc3Cl)cc2)nc1.O=C(O)C(F)(F)F (configuration not stated) | 89% | 11% | 5%
O=C(NCc1cccc(F)c1)Nc1cccc(-c2ccc(-c3nc4cc(C(F)(F)F)ccc4[nH]3)cc2)c1 | 98% | 20% | 50%
CC(C)(C)NC(=O)C(c1ccc(F)cc1)N(C(=O)c1ccc(CN2CCOCC2)o1)c1ccc(C2CCCCC2)cc1 (configuration not stated) | 87% | 68% | 0%
Cc1cccc2nc(-c3ccc(-c4ccc(CN5CCN(CCN6CCOCC6)CC5)cc4)cc3)[nH]c12.O=C(O)C(F)(F)F | 98% | 74% | 49%
COC(=O)c1cccc(CNCc2cccc(-c3cccc(-c4nc5cc(F)ccc5[nH]4)c3)c2)c1.O=C(O)C(F)(F)F | 100% | 52% | 27%
COc1cc(CCNc2nc(NCc3ccccc3-c3ccccc3)nc(N3CCC(N)CC3)n2)ccc1O.O=C(O)C(F)(F)F | 100% | 70% | 25%
CN(C)CCCNCc1ccc(-c2ccc(CNCCOc3ccccc3)cc2)cc1.O=C(O)C(F)(F)F | 100% | 53% | 27%
Cc1noc(C)c1-c1ccc2c(Nc3ccccc3C(C)(C)C)c(C(=O)NCc3cccc4ccccc34)cnc2c1.Cl | 96% | 64% | 4%
CCC1CCCCN1S(=O)(=O)c1ccc(NC(=O)c2cc(C)on2)cc1 (configuration not stated) | 86% | 53% | 0%
O=C(/C=C/c1ccc(Cl)cc1)NCCCCCN1CCC(C(=O)Nc2ccc(Cl)cc2)CC1 | 99% | 0% | 27%
Cc1ccc(F)c(OCC2CCN(c3ncc(C(=O)NC4CC4)cc3Cl)CC2)c1 | 96% | 95% | 9%
COc1ccc2nc3cc(Cl)ccc3c(N)c2c1.Cl | 100% | 100% | 100%
O=C(NC1CCCCN(Cc2ccccc2O)C1)c1cccc(Cl)c1.O=C(O)C(F)(F)F (configuration not stated) | 86% | 30% | 15%
